Columns and labels:
Conditions in all cases: concentration: 1 μM, replicates: in singlicate; n = 1
[1] = tested on: MAST1
[2] = tested on: T1, MEK1
T1 construct: gene MAP2K1

[3] = tested on: T2, MEK2
T2 construct: gene MAP2K2

[4] = tested on: T3, MEK3
T3 construct: gene MAP2K3

[5] = tested on: T4, MEK4
T4 construct: gene MAP2K4

[6] = tested on: T5, MEK5
T5 construct: gene MAP2K5

[7] = tested on: T6, MEK6
T6 construct: gene MAP2K6

[8] = tested on: MELK
[9] = tested on: MERTK
[10] = tested on: MET
[11] = tested on: T7, MINK
T7 construct: gene MINK1

[12] = tested on: MKK7
[13] = tested on: MKNK1
[14] = tested on: MKNK2
[15] = tested on: T8, MLCK
T8 construct: gene MYLK3

[16] = tested on: T9, MLK1
T9 construct: gene MAP3K9

[17] = tested on: MLK2
[18] = tested on: MLK3
[19] = tested on: MRCKA
[20] = tested on: T10, MRCKB
T10 construct: gene CDC42BPB
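Further: KINOMEscan kinase panel screen.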

Structure (SMILES) | %Inh [1] [%] | %Inh [2] [%] | %Inh [3] [%] | %Inh [4] [%] | %Inh [5] [%] | %Inh [6] [%] | %Inh [7] [%] | %Inh [8] [%] | %Inh [9] [%] | %Inh [10] [%] | %Inh [11] [%] | %Inh [12] [%] | %Inh [13] [%] | %Inh [14] [%] | %Inh [15] [%] | %Inh [16] [%] | %Inh [17] [%] | %Inh [18] [%] | %Inh [19] [%] | %Inh [20] [%]
CC(C)c1ccc(O)cc1Nc1ccnc2ccc(C(F)(F)F)cc12 [GW482059] | 0 | 0 | 0 | 0 | 22 | 1 | 0 | 5 | 13 | 0 | 0 | 0 | 2 | 10 | 0 | 0 | 5 | 13 | 0 | 0
Cc1ccc(NC(=O)c2ccc(Cl)cc2)cc1-c1ccc(C(=O)Nc2ccncc2)cc1 [GSK1398467] | 0 | 0 | 0 | 0 | 3 | 0 | 0 | 0 | 18 | 0 | 0 | 0 | 0 | 12 | 0 | 0 | 9 | 15 | 9 | 3
CC(=O)c1c(C)c2cnc(Nc3ccc(N4CCNCC4)cn3)nc2n(C2CCCC2)c1=O | 0 | 0 | 0 | 0 | 0 | 1 | 0 | 5 | 0 | 0 | 0 | 0 | 0 | 0 | 8 | 0 | 0 | 0 | 0 | 35
CC(=O)c1c(C)c2cnc(Nc3ccn(C)n3)nc2n(C2CCCC2)c1=O | 0 | 0 | 0 | 13 | 0 | 0 | 4 | 1 | 0 | 0 | 8 | 0 | 0 | 0 | 0 | 0 | 21 | 0 | 0 | 5
Cc1ccccc1Cn1ccn2c(=O)cc(N3CCOCC3)nc12 [GSK2269905] | 0 | 0 | 0 | 0 | 27 | 13 | 0 | 0 | 25 | 0 | 0 | 0 | 0 | 10 | 0 | 0 | 17 | 3 | 0 | 0
Cn1cncc1-c1cc2c(Nc3ccc(OCc4ccccc4)cc3)ncnc2cn1 [GW281179] | 0 | 11 | 5 | 0 | 24 | 99.2 | 0 | 0 | 0 | 0 | 0 | 11 | 0 | 47 | 0 | 0 | 0 | 15 | 21 | 0
c1ccc(-c2ccnc3[nH]ccc23)cc1 [SB-693578] | 44 | 49 | 29 | 10 | 28 | 45 | 0 | 0 | 15 | 0 | 19 | 0 | 0 | 25 | 0 | 0 | 0 | 0 | 15 | 0
CS(=O)(=O)CCNCc1nc(-c2ccc3ncnc(Nc4ccc5c(cnn5Cc5ccccc5)c4)c3c2)cs1.Cl.Cl [GW569716] | 32 | 0 | 0 | 0 | 0 | 99.6 | 0 | 0 | 0 | 0 | 1 | 0 | 0 | 23 | 0 | 1 | 0 | 0 | 17 | 18
CCn1c(-c2ccccc2)nc2cnccc21 [SB-733416] | 0 | 0 | 0 | 0 | 25 | 37 | 0 | 0 | 24 | 0 | 0 | 16 | 25 | 28 | 0 | 0 | 3 | 7 | 0 | 14
COC(=O)c1cccc(NC(=O)NC2CCN(c3ccnc(Nc4ccc(F)cc4)n3)C2)c1 (stereo not shown) [GSK1379725] | 0 | 0 | 0 | 0 | 36 | 12 | 0 | 0 | 2 | 0 | 0 | 0 | 0 | 1 | 0 | 0 | 0 | 0 | 4 | 0
Nc1cccc(-c2ccc3c(N)n[nH]c3c2)n1 [GSK2192730] | 0 | 3 | 22 | 3 | 1 | 31 | 18 | 0 | 0 | 0 | 50 | 0 | 13 | 61 | 76 | 0 | 0 | 0 | 0 | 0

Source: paper PMC5540273 (PLoS ONE, 2017)
